Rows were chosen to be rich in hits. Some 1.1% of all compounds tested hit in one or more screens of this group.
HTR5A inv ag = HTR5A inverse agonism, opioid heterodimer counter-screen; inhibition, % at 9.3 µM; P47898; HTR5A cell line, luminescence; hit rate 0.083% among 340,000; in the data active means inhibition mostly above about 23%, no sharp cut-off; inactive means mostly below about 18%;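 further: 0% = cells with DMSO and 100% = no-cell wells with DMSO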
OPRM1-OPRD1 inv = inverse agonist of human OPRM1-OPRD1 heterodimerization; cell-based MOR-DOR heterodimer luminescence, inverse agonism; inhibition, % at 9.3 µM; P35372+P41143; AID 504357; hit rate 0.21% among 340,000; in the data active means inhibition above about 22%, passing the limit was not always enough;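 further: 0% = cells with DMSO and 100% = wells without cells with DMSO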
Target sequence (P35372 whole entry, looked up): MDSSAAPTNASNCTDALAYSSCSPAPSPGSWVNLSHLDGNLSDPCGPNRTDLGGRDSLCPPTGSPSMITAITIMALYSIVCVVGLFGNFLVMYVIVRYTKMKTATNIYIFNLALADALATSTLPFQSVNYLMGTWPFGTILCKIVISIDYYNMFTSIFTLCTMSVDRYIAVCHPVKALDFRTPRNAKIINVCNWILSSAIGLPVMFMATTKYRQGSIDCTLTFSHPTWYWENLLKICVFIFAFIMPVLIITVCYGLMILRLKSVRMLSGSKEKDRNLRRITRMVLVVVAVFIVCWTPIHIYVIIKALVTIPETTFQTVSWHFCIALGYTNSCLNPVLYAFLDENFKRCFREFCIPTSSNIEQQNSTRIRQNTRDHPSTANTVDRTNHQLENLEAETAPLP
Target sequence (P41143 whole entry, looked up): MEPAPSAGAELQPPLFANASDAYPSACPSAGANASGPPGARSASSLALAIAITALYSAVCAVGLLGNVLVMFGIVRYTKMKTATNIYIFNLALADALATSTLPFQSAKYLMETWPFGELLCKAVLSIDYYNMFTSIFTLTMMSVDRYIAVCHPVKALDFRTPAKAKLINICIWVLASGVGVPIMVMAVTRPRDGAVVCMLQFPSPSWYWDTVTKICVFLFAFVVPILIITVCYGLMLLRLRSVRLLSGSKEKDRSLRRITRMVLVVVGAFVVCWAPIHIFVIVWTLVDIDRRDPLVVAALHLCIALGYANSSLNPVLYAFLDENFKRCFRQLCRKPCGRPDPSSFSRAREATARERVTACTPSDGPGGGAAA
HTR5A ag ctr = counter-screen for OPRM1-OPRD1 agonists: human HTR5A agonism | P47898 | HTR5A agonist assay, luminescence, cell-based | activation, % at 9.3 µM | hit rate 0.61% among 340,000 | AID 504692; in the data active means activation mostly above about 9.5%, no sharp cut-off; inactive means mostly below about 7.6%;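 further: 0% = cells with vehicle only and 100% = reference agonist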
OPRM1-OPRD1 ag = agonists of human mu-delta opioid receptor heterodimerization. P35372+P41143. cells, OPRM1-OPRD1 heterodimerization, luminescence. activation, % at 9.3 µM. hit rate 0.3% among 340,000. AID 504326; in the data active means activation above about 18%;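 further: 0% = vehicle-treated cells and 100% = reference agonist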
OPRM1-D1 inv cf = confirmation of human OPRM1-OPRD1 heterodimerization inverse agonists; shares compounds with OPRM1-OPRD1 inv; cells expressing OPRM1/OPRD1 heterodimer, luminescence; inhibition, % at 9.3 µM; hit rate 20% among 580; in the data active means inhibition above about 32%;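 further: 0% = cells with DMSO and 100% = wells lacking cells with DMSO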
HTR5A inv count = HTR5A inverse agonism, opioid heterodimer counter-screen; shares compounds with OPRM1-OPRD1 inv; HTR5A-expressing cells, luminescence; inhibition, % at 9.3 µM; 580 tested, under 10 active; AID 504914; call rule not given here;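 further: 0% = cells with DMSO and 100% = no-cell wells with DMSO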
* marks the source's active call; other numbers are inactive results; i = inactive; · = no result shown.

SMILES	HTR5A inv ag	OPRM1-OPRD1 inv	HTR5A ag ctr	OPRM1-OPRD1 ag	OPRM1-D1 inv cf	HTR5A inv count
C=CCNC(=S)NCCCCC1NC(=S)N(CC=C)C1=O (centres undefined)	22	25*	0	-3	7	-4
NN=C1C(=O)c2cccc3cccc1c23	15	57*	-4	-11	-98	-1
CCOCCCNC(=S)NNC(=O)CCn1nc(C)c(Br)c1C	5	45*	-3	-8	-13	-16
Cc1cc(C)n2nc(SC(C)C(=O)N3CCOCC3)nc2n1 (centres undefined)	7	37*	1	-6	-16	3
CCOC(=O)C1(CC2CCCCO2)CCN(Cc2nccn2-c2ccc(OC)cc2)CC1 (centres undefined)	-4	18	2	-4	·	·
CC(C)c1ccc(NC2(C#N)C(=O)Nc3ccccc32)cc1 (centres undefined)	3	59*	-3	-10	-13	-19
COc1ccc(C)cc1NC(=O)CCCN1C(=O)C(c2ccccc2)Oc2cccnc21 (centres undefined)	-16	12	-1	-2	·	·
CC(=O)N(/N=C1\Sc2ccccc2C1=O)c1ccccc1	28	34*	-6	-8	-58	-14
O=C(Nc1ccc2c(c1)CCC2)c1ccc(Cl)nc1	-4	-11	2	2	·	·
COc1ccc(-c2cccc3c2NC(=O)C3=O)cc1OC	8	64*	-3	-11	42*	16
O=C(c1cccnc1)c1cccnc1	3	-15	-1	2	·	·
CCOc1ccc2nc(-c3cc(NC(C)=O)ccc3O)sc2c1	7	27*	1	-4	-13	-11
COc1ccc(Cl)cc1NC(=O)c1cc(-c2ccccc2O)n[nH]1	0	-71	0	12	·	·
COc1cc(/C=C/C(=O)OCC(=O)Nc2ccc(C)cc2[N+](=O)[O-])ccc1O	-1	-42	0	8	·	·
O=C(C(=O)c1cccnc1)c1cccnc1	13	36*	-3	-7	i	2
CCCC(=O)OCCNc1cc(Sc2nc3ccccc3[nH]2)c2nonc2c1[N+](=O)[O-]	18	35*	-8	-8	26	-4
CS(=O)(=O)c1cccc(S(=O)(=O)N2CCCCCC2)c1	8	2	5	0	·	·
O=C1C(=O)N(CNc2ccccn2)c2ccccc21	17	84*	-6	-13	68*	11
O=[N+]([O-])c1cccc(/C=N/NS(=O)(=O)c2ccccc2)c1	-11	38*	0	-7	21	0
Cc1cccc(NC(=O)COC(=O)COc2ccc3c(c2)CCC3)c1	3	-11	1	3	·	·
Cc1ccccc1-n1c(=O)n(Cc2ccc(C(=O)O)cc2)c(=O)c2[nH]cnc21	7	6	-2	-1	·	·
CC(C)(C)C(=O)N1CCC(O)(CS(=O)(=O)Cc2ccccc2)CC1	7	12	2	-3	·	·
CC(C(=O)OCC(=O)c1cccc([N+](=O)[O-])c1)N1C(=O)C2C3C=CC(C3)C2C1=O (centres undefined)	19	48*	-7	-9	i	-16
O=C(COC(=O)c1ccco1)c1ccc(S(=O)(=O)N2CCCCC2)cc1	18	53*	-3	-10	9	9
O=C(Nc1ccc(O)c(-c2nc3ccccc3s2)c1)c1cccs1	13	36*	-5	-6	4	3
SMILES	HTR5A inv ag	OPRM1-OPRD1 inv	HTR5A ag ctr	OPRM1-OPRD1 ag	OPRM1-D1 inv cf	HTR5A inv count
Cc1ccc2c(c1)/C(=N/N1C(=O)c3ccccc3C1=O)C(=O)N2	7	28*	-2	-5	5	14
Cc1cc(C(C)(C)C)c(OC(=O)[C@@H]2OC(c3ccccc3)=C[C@H]2c2ccccc2)c(C(C)(C)C)c1	-5	14	7	-2	·	·
Cc1ccc(C)c(N2CC(C(=O)OCC(=O)Nc3cc(C)on3)CC2=O)c1 (centres undefined)	1	5	0	-1	·	·
COc1ccc(OC)c(NC(=O)c2cccc(NC(=O)c3ccccc3)c2)c1	4	-1	-1	0	·	·
CCC(=O)N(Cc1cc2ccccc2[nH]c1=O)c1ccccc1OC	6	1	-2	0	·	·
O=C(CSc1ccc2c(c1)OCCO2)Nc1ccc(Cl)cn1	1	-5	0	1	·	·
COc1ccc(C(=O)Cc2nnc(C)s2)c(OC)c1	19	78*	-6	-12	37*	9
CCCn1c2ccccc2c2nnc(SCC(=O)Nc3ncccn3)nc21	23	32*	-2	-7	3	20
COc1ccc2c(c1)C(=O)C(=O)N2CCS(=O)(=O)c1ccccc1	26	70*	-5	-13	23	0
O=C(COC(=O)c1cc(S(=O)(=O)NCc2ccccc2)ccc1O)c1cc2ccccc2o1	9	41*	-3	-8	-209	-8
COc1ccc(C2N=C(c3ccccc3)C(C)(C)N2O)cc1 (centres undefined)	-23	43*	-1	-8	12	0
CCCn1c(CCC(=O)O)nc2cc(S(N)(=O)=O)ccc21	16	13	6	-3	·	·
CCCCN(C)C(=O)C1CCCN(S(=O)(=O)c2ccc3c(c2)oc(=O)n3C)C1 (centres undefined)	-16	9	5	-1	·	·
Cc1oc2ccc(O)cc2c1C(=O)c1ccc([N+](=O)[O-])cc1	-30	-23	3	4	·	·
CC(C)(CNC(=O)CCC1CCCC1)CNC(=O)CCC1CCCC1	12	-7	-5	2	·	·
CC(=O)CCC(=O)OCC(=O)c1ccc(C(F)(F)F)cc1	4	45*	5	-9	-1	13
COc1ccc(C2/C=C\CN(C(=O)Nc3ccccc3)CC(=O)N2Cc2ccc(F)cc2)cc1 (centres undefined)	8	7	-1	-1	·	·
O=C(Nc1ccncc1)C1c2ccccc2Oc2ccccc21	1	36*	-2	-7	11	6
CCCc1cc(=O)n2[nH]c(C)c(-c3ccc(OC)cc3)c2n1	8	8	-2	-2	·	·
O=C(NNc1ccc(Cl)cc1)c1cccs1	-10	49*	-2	-10	-15	-7
COc1ccc(C2=NN(CN3C(=O)C(=O)c4ccccc43)C(c3ccc(OC)cc3)C2)cc1 (centres undefined)	27	44*	-9	-6	i	1
Cc1cccc2c1N(CCOc1ccc(C(C)(C)C)cc1)C(=O)C2=O	5	36*	-2	-6	-14	-110
Cc1ccc(/C=C/C(=O)N2CCN(S(=O)(=O)/C=C/c3ccccc3)CC2)o1	-21	14	7	-3	·	·
CC(C)CC1NC(=O)N(CC(=O)Nc2ccc(OC(F)F)cc2)C1=O (centres undefined)	-4	13	11	-3	·	·
O=[N+]([O-])c1ccc(O)c(C=NNc2ccc(S(=O)(=O)O)cc2)c1	15	31*	-4	-6	-85	-12
